Assay outcomes (PubChem)
VACV mCherry inh = vaccinia inhibition (mCherry reporter). Vaccinia virus mCherry reporter infection, fluorescence. Potency, µM (top dose mostly 36.5 µM), for the others: at the top dose activity change, negative = inhibition, most hits filed as inhibitors. hit rate 0.63% among 310,000; calls by dose curve; tested in A549 cells; note: potency is the fitted concentration of half-maximal effect; nearly all actives have a fitted effect of over 35% in size
Lassa entry inh = inhibitors of Lassa virus binding or cell entry. AID 540256. Potency, µM (top dose mostly 37.9 µM), inactives show at the highest dose activity change, negative = inhibition, actives largely listed as inhibitors. Lassa virus pseudotype entry inhibition, cell reporter. hit rate 1.2% among 300,000; calls by dose curve; tested in HEK293 cells; note: potency is the fitted concentration of half-maximal effect; nearly all actives have a fitted effect of over 50% in size
FMDV antiviral = blocks foot and mouth disease virus. FMDV antiviral cell-based qHTS. Potency, µM (top dose mostly 57.9 µM), for inactives: top-dose activity change, negative = inhibition, hits mostly inhibitors. hit rate 1.2% among 410,000; calls by dose curve; tested in HEK293T cells; note: read-out not given here; potency is the fitted concentration of half-maximal effect; nearly all actives have a fitted effect of over 45% in size
VACV Venus inh = inhibitors of vaccinia virus (Venus reporter). Potency, µM (doses to about 36.5 µM), inactives show at the top dose activity change, negative = inhibition, usual class: inhibitors. Vaccinia virus Venus reporter expression, fluorescence. hit rate 0.46% among 330,000; calls by dose curve; tested in A549 cells; note: potency is the fitted concentration of half-maximal effect; nearly all actives have a fitted effect of over 30% in size
MARV entry inh = Marburg virus entry inhibition | hit rate 1.8% among 300,000 | Potency, µM (titrated, usually from 37.8 µM), for inactives: at the top dose activity change, negative = inhibition, hits mostly inhibitors | Marburg virus pseudotyped entry inhibition, cell reporter; calls by dose curve; tested in HEK293 cells; note: potency is the fitted concentration of half-maximal effect
HCMV antiviral = inhibitors of human cytomegalovirus; hit rate 4.5% among 410,000; activity change, negative = inhibition, % at 57.5 µM; HFF cells, HCMV-luciferase reporter, 72 h; active compounds read low; in the data active = activity change below about -60%; inconclusive = no clear call, values can overlap the other calls; inactive = above about -39%
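Steps: HFFs plated, 16 h 37C; compounds added; HCMV-luciferase added to MOI 1 PFU/cell; 72 h 37C; OneGlo reagent, 5 min room temperature; luminescence read, normalized to controls.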
Starred values were filed as active, the others as inactive; i = inactive; u = inconclusive; x = not tested or not shown; ! = a repeat was not active; [ ] = remark or other dose. Hits are enriched below; roughly 6.5% of the tested compounds scored in any of these assays. % is set by controls: 0 for no effect and ±100 for the full control effect.

SMILES | VACV mCherry inh | Lassa entry inh | FMDV antiviral | VACV Venus inh | MARV entry inh | HCMV antiviral
CCn1cc2nc(SCc3cccc(OC)c3)n(Cc3ccc(Cl)cc3)c(=O)c2n1 | -25% | u | -26% | -25% | u | -24
O=C(Nc1ccccc1)C1=C(N2CCOCC2)/C(=C/c2cccnc2)CC1 | -3% | 17% | x | -17% | 14% | -31
c1csc(-c2csc3ncnc(NCCCN4CCOCC4)c23)c1 | x | -19% | u | x | u | -67*
NS(=O)(=O)c1ccc(NCc2cc(Cl)ccc2OCc2ccccc2F)cc1 | x | -25% | u | x | -4% | -61*
COc1ccc(CCNc2nc(-c3cccnc3)nc3ccccc23)cc1OC | -7% | u | -20% | u | 8.9µM* | 4
CC(C)c1ccc(CN(C(=O)C2COc3ccccc3O2)C2CCS(=O)(=O)C2)cc1 (stereo not given) | x | -16% | -26% | x | u | -94*
CNC(=S)/N=C/NOCc1ccc(Cl)cc1Cl | -25% | u | u | -13% | u | -78*
CC(C)c1ccc(NC(=O)CCNS(=O)(=O)c2ccc3c(c2)oc(=O)n3C)cc1 | -6% | u | -2% | -2% | 4%[46.1 µM] | -14
O=C1CC[C@@H](S(=O)(=O)c2ccccc2)[C@H](c2ccccc2)N1Cc1ccccc1 | x | x | x | x | x | -15
Cc1ccc(CNC(=O)C2CC3Cn4c(nc5ccccc54)C3N2C)o1 (stereo not given) | i | x | -12% | -5% | x | 2
N#Cc1c(NC(=O)CSc2nnc(-c3ccccc3)o2)sc2c1CCCC2 | x | -19% | 21% | x | u | 24
COc1ccc(C2c3cc(OC)c(OC)cc3CCN2C(=O)c2ccccc2)cc1OC (stereo not given) | 6% | u | -6% | -26% | -2%[46.1 µM] | 9
COc1ccccc1-[n+]1c(C)cc(/C=C2\Sc3ccccc3N2C)cc1C | x | x | 4µM* | x | x | -80*
COC(=O)Cc1c(O)ccn(CCc2c[nH]c3ccccc23)c1=O | x | x | -19% | x | x | u
O=C(Nc1cccc(C(F)(F)F)c1)c1csc(-c2ccncc2)n1 | i | u | 100µM* | -21% | u | u
CC(=O)c1ccc(OCc2cn(CC(=O)c3ccc(O)cc3)nn2)cc1C | x | -2%[46.1 µM] | x | x | x | x
Cc1cc(C)nc(NC(=O)c2c(F)c(F)c(F)c(C(=O)Nc3cc(C)cc(C)n3)c2F)c1 | x | x | 25µM* | x | x | -15
O=C(Nc1nnc([C@@H]2C[C@H](O)[C@@H](CO)O2)s1)c1cccc(OC(F)(F)F)c1 | 34% | x | 9% | -12% | x | -84*
Cc1ccc2nc(NC(=O)c3ccc(S(=O)(=O)N4CCCc5ccccc54)cc3)sc2c1 | -22% | u | u | -16% | u | -90*!
Cc1ccc2nc(-c3ccc(Cl)c(NC(=O)c4ccc5c(c4)OCCO5)c3)oc2c1 | -3% | u | 61% | 21% | u | 8
CCCn1c(=N)n(CC(=O)c2ccc(Cl)cc2)c2ccccc21 | u | u | 12% | -15% | u | -83*
Cc1ccc(OCC(=O)NNC(=O)C2CCN(c3ncnc4sc(C)c(C)c34)CC2)cc1 | i | 24% | u | -16% | -2%[46.1 µM] | -23
N#Cc1c[nH]n2c(NC3CCCC3)c(-c3ccc(Cl)cc3)nc12 | -19% | -27%[46.1 µM] | -11% | -14% | 1.4µM* | -20
O=C(COC(=O)COc1cccc(C(F)(F)F)c1)Nc1ccc(N2CCOCC2)cc1 | x | x | 12% | x | x | -27
CCN(Cc1ccccc1)C(=O)CN1C(=O)COc2ccc(S(=O)(=O)N3CCCCCC3)cc21 | -14% | -21%[46.1 µM] | -11% | -8% | -23%[46.1 µM] | -77*
SMILES | VACV mCherry inh | Lassa entry inh | FMDV antiviral | VACV Venus inh | MARV entry inh | HCMV antiviral
COC(=O)[C@H](Cc1ccccc1)N1C[C@@H](N2CCC[C@@H]2C)C[S+]1(=O)[O-] | x | -7%[46.1 µM] | x | x | x | x
COc1ccc(-n2c(/C=C3\C(=O)Nc4ccccc43)nc3ccccc3c2=O)cc1 | i | u | u | -12% | u | -64*
CCc1cccc(C)c1NC(=O)C(CC)n1nc(C)c2c(C)n(-c3ccccc3)nc2c1=O (stereo not given) | -13% | 18%[46.1 µM] | 12% | -9% | x | -2
CCOC(=O)c1ccc(N2CCOCC2)c(NC(=O)c2c(-c3ccccc3)noc2C)c1 | -9% | u | -13% | -29% | 1.8µM* | -5
CCOC(=O)/C=C1\NC(C)(C)CC2=C1CC(O)=C(OC)C2 | x | x | x | x | 8% | x
Cc1ccc(C2C3=C(NCCN=C3c3ccccc3)C(=O)N2c2ccccc2)cc1 (stereo not given) | -8% | u | x | -23% | 10µM* | -24
c1ccc2sc(C3(N4CCCCC4)CCCCC3)cc2c1 | i | u | -21% | -6% | 7.1µM* | x
